# Pf growth 96h: P. falciparum growth inhibition at 96 hour, primary screen for plastid delayed-death inhibitors | AID 504834 | Potency, µM (highest dose often 28.7 µM), without a hit: top-dose activity change, negative = inhibition, hits mostly inhibitors | P. falciparum luciferase reporter growth, 96 h | actives 6.9% (n = 320,000); further: potency means the concentration at half of the fitted maximal effect
#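 Readout is luminescence from an integrated firefly luciferase in P. falciparum. Red cells, 2% hematocrit and 0.05% parasitemia final, were cultured with compound through two parasite generations (96 hours) at 37 C, 5% CO2.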
# Pf growth 48h: inhibits P. falciparum growth in the first generation, 48 h. P. falciparum luciferase growth in erythrocytes, 48 h. Potency, µM (series often up to 28.7 µM), inactives show at the top dose activity change, negative = inhibition, actives largely listed as inhibitors. actives 5.9% (n = 310,000). AID 504832; further: potency means the concentration at half of the fitted maximal effect
#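 First compound was added to culture medium, then infected red cells at 0.1% parasitemia and 2% hematocrit (final). After incubation at 37 C under 5% CO2, luciferase detection reagent was dispensed and light output recorded.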
# HCMV inh: inhibitors of human cytomegalovirus. HFF cells, HCMV-luciferase reporter, 72 h; active compounds read low. activity change, negative = inhibition, % at 57.5 µM. actives 4.5% (n = 410,000). AID 1259415; in the data active means activity change below about -60%; inconclusive means no clear call, values can overlap the other calls; inactive means above about -39%
#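 Two compound doses tested in HFFs infected with HCMV-luciferase, MOI 1 PFU/cell, 72 h at 37C. Lysate luminescence read with OneGlo; data normalized against buffer-only and 10uM Salinomycin inhibitor controls.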
# HCV inh: blocks hepatitis C virus; Huh7.5.1 HCVcc-Cre infection, luciferase reporter, 44 h; Potency, µM (top dose mostly 41.8 µM), inactives show top-dose activity change, negative = inhibition, hits mostly inhibitors; actives 3.4% (n = 340,000); AID 651820; further: potency means the concentration at half of the fitted maximal effect
#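 Cells seeded at 1,000/well and cultured 4 h, then compounds added followed by HCVcc-Cre virus (~0.5 moi). After 44 h further culture, luciferase substrate was added, plates held 15 min at room temperature, and luminescence read for 15 sec.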
# Marburg entry inh: blocks Marburg virus binding to or entry into cells. Marburg virus pseudotyped entry inhibition, cell reporter. Potency, µM (titrated, usually from 37.8 µM), inactives show at the highest dose activity change, negative = inhibition, actives largely listed as inhibitors. actives 1.8% (n = 300,000); calls by dose curve; tested in HEK293 cells; further: potency means the concentration at half of the fitted maximal effect
# Lassa entry inh: blocks Lassa virus binding to or entry into cells; AID 540256; actives 1.2% (n = 300,000); Lassa virus pseudotype entry inhibition, cell reporter; Potency, µM (doses to about 37.9 µM), without a hit: top-dose activity change, negative = inhibition, most hits filed as inhibitors; calls by dose curve; tested in HEK293 cells; further: potency means the concentration at half of the fitted maximal effect; nearly all actives have a fitted effect of over 50% in size
# An asterisk follows results filed as active; ? = inconclusive; / = no result shown; [ ] = dose if it differs, or a comment. Rows were chosen to be rich in hits. Some 14% of all compounds tested hit in one or more screens of this group. Unless noted, the call rests on the fitted dose curve; in most records, active means well fitted inhibition curve with a large enough effect; inconclusive means small, poorly fitted or top-dose-only effect, or another doubt; inactive means no such curve, though single readings can be large or run the other way. On the % scale 0 is the no-effect control and ±100 the full control effect.
SMILES,Pf growth 96h,Pf growth 48h,HCMV inh,HCV inh,Marburg entry inh,Lassa entry inh
CCOC(=O)N1CCN(C(=O)C2CCN(S(=O)(=O)c3cc(Cl)ccc3Cl)CC2)CC1,29%,7.4µM*,-15,-1%,9%,-13%
Cc1cccc(Cc2nnc(CCC(=O)N(C)CCc3ccccc3)o2)c1,12µM*,-28%,29,17%,?,2%[46.1 µM]
O=C(O)c1ccc(N/N=C/c2ccc3c(c2)OCO3)cc1,-14%,?,-73*,-3%,?,?
O=C(NCc1cccc(C(F)(F)F)c1)c1ccc2c(c1)OCO2,?,-22%,29,-8%,/,/
CSc1ncnc2c1ncn2CCCN1CCN(c2ccccn2)CC1,/,/,-10,/,/,/
COc1cc(Nc2ncc3c(C)nc(-c4cccc(C(F)(F)F)c4)n3n2)cc(OC)c1OC,/,/,/,/,/,10µM*
Cc1ccc(-n2nc(C)c3c(C)c(CCC(=O)NCC4CCCO4)c(=O)n(C)c32)cc1 (stereo not drawn),?,?,23,-26%,/,/
CCOC(=O)c1ccc(CN2CCCC(C)(C(=O)NCCOC)C2)cc1 (stereo not drawn),/,/,6,/,/,/
COc1cc(-c2nc3ccccn3c2N)ccc1O,1.7µM*,1%,22,12%,/,/
CC(=O)c1ccc(NC(=S)Nc2ccc3cn[nH]c3c2)cc1,0%,4%,-68*,0%,10%[14.2 µM],-30%
COc1ccc(-c2sc3ccc(OC)cc3c2C#CCCO)cc1,?,-18%,/,?,/,/
CC(=O)Nc1ccc(C(=O)Nc2ccc(S(=O)(=O)N3CCOCC3)cc2)cc1,8.3µM*,?,18,-12%,/,/
Clc1ccc(CNCC2CCCO2)cc1 (stereo not drawn),18%,52%,77,-7%,8%,1%
O=C(C1CCN(S(=O)(=O)c2cccnc2)CC1)N1CCN(C2CCCC2)CC1,10µM*,0%,/,2%,16%[46.1 µM],0%
CC1CCCCC12NC(=O)N(CC(=O)N1CCN(C(=O)c3cccs3)CC1)C2=O (stereo not drawn),3%,-26%,-19,3%,/,/
CC1CCCCC1NC(=O)/C(C#N)=C/c1ccccc1F (stereo not drawn),12µM*,?,?,?,?,?
COc1cc(OC)cc(-c2c(-c3cccs3)c3cc(-c4ccc(OC)c(OC)c4)ccc3n2C)c1,?,6.6µM*,-32,?,/,/
CC(=O)Nc1ccc(-c2nnn(CC(=O)c3ccc(F)cc3)n2)cc1Cl,13µM*,?,-12,-1%,/,/
Cc1c(NC(=O)c2cccs2)cccc1-c1nc2cc(Cl)ccc2o1,/,/,-13,/,-14%[46.1 µM],13%[46.1 µM]
C#Cc1ccc([C@@H]2C=C(C(=O)Nc3ccccc3)O[C@H](OCC)[C@H]2CCCO)cc1,1.9µM*,?,-8,2%,/,/
CC(=O)c1c(N2CCCC2)nc(=S)n(-c2ccccc2)c1C,?,/,-74*,-4%,-24%,1%
Cc1ccc(-c2ccc(=O)n(CC(=O)NCCc3ccc(Cl)cc3)n2)cc1,/,/,3,/,/,3%[46.1 µM]
C/C(CC(=O)Nc1ccc(N(C)C)cc1)=N\NC(=O)c1ccccc1O,3%,?,43,10%,/,/
COc1cc(NC(=O)c2cccc3c2C(=O)N(C2CCCCC2)C3)cc(OC)c1OC,?,12µM*,-91*,6.3µM*,?,?
COc1ccc(-c2cc(C(=O)OCC(=O)c3c(N)n(C)c(=O)n(C)c3=O)c3ccccc3n2)cc1,40%,21%,35,?,-4%[46.1 µM],12%[46.1 µM]
SMILES,Pf growth 96h,Pf growth 48h,HCMV inh,HCV inh,Marburg entry inh,Lassa entry inh
O=C1c2ccccc2C(=O)N1CCN1CCOCC1,25%,/,24,9%,/,/
S=c1[nH]ncn1/N=C/c1ccco1,/,/,-13,/,/,/
O=C(N/N=C/c1ccccc1[N+](=O)[O-])c1ccc2nc[nH]c2c1,?,?,50,-3%,?,-2%[46.1 µM]
CCn1cc(C(=O)NCCOC)c(=O)c2cc(S(=O)(=O)N3CCOCC3)ccc21,/,/,1,/,?,0%[46.1 µM]
Cc1ccc(S(=O)(=O)N(C)C)cc1NC(=O)CN1C(=O)NC(Cc2c[nH]c3ccccc23)C1=O (stereo not drawn),?,?,0,2%,/,/
O=C(Nc1ccc(C(F)(F)F)cc1)C1CCCN(S(=O)(=O)c2cccc3cccnc23)C1 (stereo not drawn),/,/,15,/,11%[46.1 µM],-15%[46.1 µM]
O=C(CNC(=O)c1ccccc1F)OC(C(=O)Nc1cc(C(F)(F)F)ccc1Cl)c1ccccc1 (stereo not drawn),?,/,?,4%,0%,-12%
O=C(NC1CCCCC1)C(c1cccs1)N(C(=O)c1ccco1)c1ccc2c(c1)OCCO2 (stereo not drawn),303%,?,-61*,?,?,?
CCOC(=O)c1c(C)oc2ncnc(NCCCN3CCN(c4cc(C)ccc4C)CC3)c12,/,/,-2,/,/,-5%[46.1 µM]
C[C@@H]1CN([C@@H](C)CO)C(=O)CCCn2nncc2CO[C@H]1CN(C)CC1CCCCC1,/,/,-18,/,/,/
Cn1c(=O)c2c(ncn2CC(=O)Nc2cc(Cl)cc(Cl)c2)n(C)c1=O,/,/,9,/,/,1%[46.1 µM]
CCN1CCN(c2ccc(S(=O)(=O)N3CCCCC3)cc2NC(=O)CCNC(C)=O)CC1,/,/,-23,0%,?,13%
COc1ccc(CNC(=O)C2CCC(CNS(=O)(=O)c3ccccc3)CC2)cc1 (stereo not drawn),0%,3.7µM*,18,?,15%[46.1 µM],-13%[46.1 µM]
Nc1nnc(-c2cn(-c3ccccc3)nc2-c2ccc(Cl)cc2)o1,4.7µM*,3.7µM*,-33,-22%,?,-8%[46.1 µM]
COc1cc2cc(CN(Cc3cccs3)C(=S)Nc3ccccc3)c(=O)[nH]c2cc1OC,-1%,12µM*,-15,?,?,?
COc1ccc(CNC(=O)CN(c2ccc(C)cc2)S(=O)(=O)c2c(C)noc2C)cc1,69%,-13%,-19,1%,-22%[46.1 µM],-6%[46.1 µM]
C#CCOCCOCCOCCNc1nc(N2CCN(C(=O)CCCCCCCCCCNC(=O)[C@H]([C@@H](C)CC)n3cc(CCCCCN)nn3)CC2)nc(N2CCN(C(=O)CCCCCCCCCCNC(=O)[C@H](CCCCN)n3cc(CCCC(=O)O)nn3)CC2)n1,?,12µM*,/,11µM*,/,/
O=C1CCC(C(=O)N2CCCO2)CN1Cc1cccc(C(F)(F)F)c1 (stereo not drawn),50%,8%,-12,16%,7%,?
CCOc1ccccc1NC(=O)c1ccc(NC(=O)C2CCCO2)cc1 (stereo not drawn),-5%,-13%,?,11µM*,3%[46.1 µM],/
Cc1ccc(O)c(C(CC(=O)NC(C)C)c2ccccc2)c1 (stereo not drawn),13µM*,-19%,-35,?,/,/
